Columns and labels:
Conditions in all cases: concentration: 1 μM,replicates: in singlicate; n = 1
PCTK2 = test system: T1, PCTK2
T1 construct: gene CDK17

PCTK3 = test system: T2, PCTK3
T2 construct: gene CDK18

PDGFRA = test system: PDGFRA
PDGFRB = test system: PDGFRB
PDPK1 = test system: PDPK1
PFTAIRE2 = test system: PFTAIRE2
PFTK1 = test system: T3, PFTK1
T3 construct: gene CDK14

PHKG1 = test system: PHKG1
PHKG2 = test system: PHKG2
PIK3C2B = test system: PIK3C2B
PIK3C2G = test system: PIK3C2G
PIK3CA = test system: PIK3CA
PIK3CB = test system: PIK3CB
PIK3CD = test system: PIK3CD
PIK3CG = test system: PIK3CG
PIK4CB = test system: T4, PIK4CB
T4 construct: gene PI4KB

PIKFYVE = test system: PIKFYVE
PIM1 = test system: PIM1
PIM2 = test system: PIM2
PIM3 = test system: PIM3
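Further: KINOMEscan kinase panel screen.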

SMILES	%Inh (PCTK2)	%Inh (PCTK3)	%Inh (PDGFRA)	%Inh (PDGFRB)	%Inh (PDPK1)	%Inh (PFTAIRE2)	%Inh (PFTK1)	%Inh (PHKG1)	%Inh (PHKG2)	%Inh (PIK3C2B)	%Inh (PIK3C2G)	%Inh (PIK3CA)	%Inh (PIK3CB)	%Inh (PIK3CD)	%Inh (PIK3CG)	%Inh (PIK4CB)	%Inh (PIKFYVE)	%Inh (PIM1)	%Inh (PIM2)	%Inh (PIM3)
CCN1CCN(CCCC(=O)Nc2n[nH]c3nc(-c4ccc(O)cc4)c(Br)cc23)CC1 [SB-731579]	40%	41%	39%	99.4%	0%	11%	31%	0%	2%	0%	16%	0%	0%	44%	6%	16%	14%	57%	89%	72%
Cc1nnc(-c2ccc3occ(-c4ccc(S(C)=O)cc4)c3n2)o1 (stereo not shown)	2%	0%	0%	0%	2%	0%	0%	0%	16%	0%	0%	0%	8%	0%	0%	0%	0%	0%	3%	4%
Cc1ccc2c(-c3ccnc(Nc4ccc(C(F)(F)F)cc4)n3)cnn2n1 [GW819776]	12%	0%	0%	45%	0%	12%	0%	18%	0%	0%	0%	2%	0%	0%	48%	33%	23%	10%	0%	0%
O=C(NOCC1CC1)c1cc(Br)c(F)c(F)c1Nc1ccc(I)cc1Cl	0%	0%	0%	13%	9%	0%	0%	0%	0%	0%	0%	0%	0%	0%	0%	0%	41%	0%	9%	1%
CCCC(=O)Nc1n[nH]c2ncccc12 [SB-601436]	0%	0%	0%	0%	0%	14%	9%	0%	0%	0%	0%	0%	0%	0%	7%	12%	0%	0%	0%	0%
Cn1ccc2ncnc(Oc3ccc(NC(=O)Nc4ccnc(C(F)(F)F)c4)c(Cl)c3)c21	0%	0%	97%	100%	0%	5%	0%	24%	8%	0%	13%	0%	0%	0%	0%	0%	7%	5%	3%	0%
Cn1ccc2ncnc(Oc3ccc(NC(=O)Nc4cccc(C(F)(F)F)c4)c(Cl)c3)c21	0%	8%	98.6%	100%	0%	3%	10%	0%	3%	0%	5%	0%	19%	0%	0%	0%	29%	12%	1%	15%
O=C(Nc1ccc(Oc2ccc3nc(NC(=O)C4CC4)cn3n2)c(F)c1)c1cccn(-c2ccccc2)c1=O	5%	5%	96.3%	100%	0%	0%	0%	61%	0%	0%	0%	0%	0%	0%	0%	0%	4%	5%	8%	0%
CS(=O)c1ccc(-c2coc3ccc(-c4n[nH]c(=O)o4)cc23)cc1 (stereo not shown)	2%	0%	10%	0%	0%	0%	4%	0%	6%	8%	49%	46%	41%	35%	78%	43%	64%	87%	82%	84%
CCn1c(-c2nonc2N)nc2cncc(Br)c21 [SB-738004]	14%	6%	50%	18%	6%	10%	25%	0%	0%	0%	12%	0%	21%	34%	11%	5%	39%	89%	0%	62%
CC(=O)Nc1nc2cnc(Nc3cc(NC(=O)c4cccc(CC(C)(C)C#N)c4)ccc3C)nc2s1	47%	29%	99%	100%	39%	31%	14%	19%	0%	14%	60%	11%	66%	54%	8%	27%	0%	16%	8%	22%
CN(c1ccc2c(c1)nc(NCc1ccc(F)cc1)n2C)c1ccnc(Nc2ccc(CS(C)(=O)=O)cc2)n1.Cl [GW813244]	0%	0%	99%	100%	0%	14%	0%	0%	0%	0%	0%	27%	0%	0%	0%	0%	0%	18%	49%	15%
Cc1ccn2nc(-c3ccc(F)cc3)c(-c3ccncc3)c2c1.Cl [GW457859]	18%	7%	0%	33%	0%	7%	24%	0%	11%	0%	20%	0%	0%	1%	1%	0%	54%	16%	0%	0%
COC(=O)Nc1nc2cc(Oc3ccc(NC(=O)Nc4cc(C(F)(F)F)ccc4Cl)cc3)ccc2[nH]1.Cl [GW697465]	11%	26%	86%	100%	0%	80%	39%	1%	0%	0%	0%	0%	16%	4%	0%	0%	20%	30%	0%	22%

Reference: paper PMC5540273 (PLoS ONE, 2017)
